# The list is not random: actives were taken first. Their share in the collection is about 5.7%.
# A340 absorber: absorbance at 340 nm | 65,000 tested, under 10 active | AID 708 | fold change at 10 µM | compound absorbance at 340 nm, fold over control;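 active = at 10 µM dose, initial 340 nm absorbance at least 2 fold that of control wells; inactive = change under 2 fold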;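 note: initial absorbance extrapolated from kinetic A340 decline of NADH oxidation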
# NADH coupling: blocks coupling enzymes of NAD/NADH assays; coupled PK/LDH NADH assays, four targets; IC50, µM (doses to about 10 µM), without a hit: at the highest dose inhibition; 65,000 tested, 0.02% active;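 active = single-dose screening hits from any of four coupled enzyme assays that gave an IC50 when retested across doses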;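 note: the DPM-DC format reads NADH fluorescence rather than 340 nm absorbance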
# Hsp90 block: displaces geldanamycin probe from tumor Hsp90 | P07900 | NCI-N417 lysate Hsp90, Cy3B-geldanamycin FP displacement | inhibition, % at 30 µM | 64,000 tested, 0.35% active | AID 429;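 active = inhibition above 50%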;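 note: 0% = tracer plus lysate wells and 100% = tracer alone without lysate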
# Fluor 339 460: intrinsic fluorescence of library compounds, ex339/em460 – biochemical, MLSMR library, data from DPM-DC assay, artefact control, profiling panel; compound autofluorescence, ex339/em460 nm, NADH buffer; hits give high values; 1 = no-compound wells, NADH background; fluorescence fold increase at 10 µM; 65,000 tested, 5.5% active; AID 709;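 active = at 10 µM, mean starting fluorescence two-fold or more over control wells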;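 note: signal is the first read of a kinetic run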
# MKP-1 inh: blocks human MKP-1 phosphatase activity; inhibition, %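 (compounds tested at a single concentration somewhere between 10 and 100 µM)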; recombinant MKP-1, OMFP hydrolysis fluorescence; 65,000 tested, 0.15% active; AID 374; P28562;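 active = inhibition above about 50%, limit read from the data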;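 note: 0% = DMSO max control wells and 100% = wells with enzyme stopped by NaOH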
# Target sequence (P28562 whole entry, looked up): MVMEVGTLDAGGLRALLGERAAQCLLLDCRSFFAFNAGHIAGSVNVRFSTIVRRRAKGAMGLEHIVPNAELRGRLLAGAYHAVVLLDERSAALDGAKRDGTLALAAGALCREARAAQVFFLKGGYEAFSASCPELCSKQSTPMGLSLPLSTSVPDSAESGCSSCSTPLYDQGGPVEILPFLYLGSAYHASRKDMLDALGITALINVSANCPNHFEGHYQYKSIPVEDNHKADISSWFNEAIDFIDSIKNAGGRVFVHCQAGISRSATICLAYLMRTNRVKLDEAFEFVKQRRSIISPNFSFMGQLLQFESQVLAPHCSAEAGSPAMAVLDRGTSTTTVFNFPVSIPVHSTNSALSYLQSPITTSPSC
# Cdc25B block: inhibitors of human Cdc25B phosphatase | P30305 | 65,000 tested, 0.1% active | inhibition, %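 (compounds tested at 10 µM final in the well)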 | recombinant Cdc25B, OMFP fluorescence Ex485/Em525; in the data active = inhibition above about 50%
# Numbers without * were called inactive; nt = no result given.
SMILES,A340 absorber,NADH coupling,Hsp90 block,Fluor 339 460,MKP-1 inh,Cdc25B block
CCOC(=O)c1c(NC(=O)OC)sc(C(=O)N(CC)CC)c1C,1,4%,nt,1.1,2,-9
CCOC(=O)C1=C(C)NC(C)=C(C(=O)OC)C1c1cccc([N+](=O)[O-])c1 (configuration not stated),0.99,3%,0,0.98,-4,-7
CN(C)C=Nc1ncc2c([nH]c3ccccc32)c1C#N,1.2,9%,-3,2.1*,25,-6
CCOc1ccc2[nH]c(=O)c(CN(Cc3ccco3)C(=O)c3ccc(Br)cc3)cc2c1,0.98,9%,2,1.6,33,-9
COc1ccc2cc3cc(C(=O)Nc4ccc5c(c4)OCO5)oc3nc2c1,1.1,7%,2,1.3,8,12
CC(=O)Nc1nc2ccc(-c3nc4ccccc4o3)cc2s1,1.1,5%,-1,2.2*,19,-6
Cc1nc2c(C)cccn2c1/C(O)=C1\C(=O)C(=O)N(CCN(C)C)C1c1ccncc1 (configuration not stated),1.1,6%,-4,1.1,-10,56*
CCC(NC(=O)c1ccccc1O)c1ccccc1 (configuration not stated),1,10%,-4,3.7*,-18,-4
Cc1cccc(-c2c3c(=O)n(C)c(=O)n(C)c3cn2-c2ccccc2O)c1,1,10%,0,2.6*,-8,5
COc1cc(C2Nc3ccccc3C(=O)N2c2ccccc2OC)ccc1O (configuration not stated),1,7%,-3,5.1*,7,-9
CC12CCC(=O)N1c1c(sc3nc(N4CCOCC4)c4c(c13)CCCC4)C(=O)N2 (configuration not stated),1.1,4%,-6,2.4*,2,3
O=c1oc2c3c4c(cc2c2c1CCC2)OCCN4CCC3,1.1,7%,-6,2.2*,14,-7
CSc1nc(N(CCO)CCO)c2sc3nc(-c4ccco4)c4c(c3c2n1)CCC4,1.1,6%,nt,2.3*,28,13
CC(C)CCNC(=O)C(c1ccco1)N(Cc1ccccc1)C(=O)c1snc(C(N)=O)c1N (configuration not stated),1,15%,-1,1.9,3,4
O=C(c1ccco1)N1CCN(C2CCCC2)CC1,1.1,19%,1,1.1,14,-7
O=C1NCCCc2c1oc1ccc(O)cc21,1.1,3%,2,1.1,-3,50*
O=C(N1CCN=C1SCc1cccnc1)C12CC3CC(CC(C3)C1)C2,0.98,8%,-3,1.1,4,-9
COc1ccc(CCNC(=O)CC2Nc3ccccc3NC2=O)cc1 (configuration not stated),0.99,8%,-15,2.1*,2,-2
O=C(N1CCCC1)N1CCN(c2ncnc3c(-c4ccc(Cl)cc4)nsc23)CC1,1,9%,0,1.2,3,17
COc1ccc(N(Cc2cc3cc(OC)ccc3[nH]c2=O)C(=O)C2CCCO2)cc1 (configuration not stated),1.1,10%,0,2.9*,3,0
Cc1cc(=O)oc2cc(NC(=O)CCCC(=O)O)ccc12,1,8%,-3,5*,5,3
CN(C)c1oc(-c2ccccc2F)nc1C#N,1.1,2%,-3,2.4*,-10,-13
CC1(C)Cc2c(C#N)c(N3CCN(C(=O)c4ccco4)CC3)nc(-c3ccco3)c2CS1,1.1,6%,-10,1.5,-12,9
N#Cc1nc(-c2ccc(OCc3ccccc3)cc2)oc1NCc1cccnc1,1,10%,1,1.8,-2,-7
COc1ccc(-c2c(C(F)(F)F)oc3c(CN4CCN(C)CC4)c(O)ccc3c2=O)cc1,1,4%,-1,1.1,9,5
SMILES,A340 absorber,NADH coupling,Hsp90 block,Fluor 339 460,MKP-1 inh,Cdc25B block
COCCN(CCOC)C(=O)c1c[nH]c2ccc(S(=O)(=O)N(C)c3ccc(F)cc3)cc2c1=O,1,10%,1,2.3*,30,3
CCO/C=C1\C(=O)N(c2ccccc2)C(=O)c2ccccc21,1.1,9%,-4,2.2*,12,-1
COc1c2occc2cc2ccc(=O)oc12,1.1,3%,-3,1.2,18,-9
O=C(O)c1ccc(Cn2cc(Cl)cn2)cc1,1,7%,3,1.2,-17,1
COc1cc(CNc2ccc(C)c(C)c2)cc(OC)c1OC,1.1,14%,-2,1.2,4,1
Cc1coc2cc3oc(=O)c4c(c3cc12)CCC4,1,4%,1,2.8*,1,-10
CCN(CC)c1ccc(NC(=O)c2cnc3ccccn3c2=O)c(C)c1,1.1,4%,-3,0.98,3,-7
CCC(=O)OC1=C2C(=Nc3c(c(=O)n(C)c(=O)n3C)C2c2ccccc2)c2ccccc21 (configuration not stated),1.1,5%,0,1,-15,1
Cc1cc2c(c(Sc3ccccc3)n1)C(=O)OC2,1,7%,-1,1.1,5,3
CCN(CC)C(=O)CSc1nc2cc3c(cc2c(=O)n1Cc1ccc2c(c1)OCO2)OCO3,0.99,8%,-2,1.1,-1,-10
Cc1c(=O)n(OCc2c(F)cccc2F)c2ccccc2[n+]1[O-],1,6%,0,1.1,-21,24
N=c1oc2ccc3ccccc3c2cc1-c1nnc2n1CCCCC2,1.1,9%,-2,2.1*,-12,-3
O=C(CN1CCCC1=O)NC1(C(F)(F)F)NC(=O)N(Cc2ccccc2)C1=O (configuration not stated),1,5%,2,1.1,1,2
COc1ccc(C2=CC(c3ccc(Cl)cc3)n3cnnc3N2)cc1OC (configuration not stated),1,11%,nt,1.3,26,-14
CCn1nc(NC(=O)c2ccccn2)c2cc3cccc(C)c3nc21,1.1,9%,2,3.4*,-12,-11
COC(=O)c1cnn2c(C)c(Cc3cccc(F)c3)c(C)nc12,1.1,8%,-1,2.1*,0,-14
CCOC(=O)c1cc2c(=O)n3ccccc3nc2n(CCCOC)c1=NC(=O)C(C)(C)C,1,6%,-4,2.4*,6,-2
Cc1cc(C(=O)NCCCN2CCCC2=O)no1,1.1,3%,-25,1.1,9,-14
CCC(C)NC(=O)CSc1nc2ccc(N3CCOCC3)cc2c(=O)n1CCc1ccccc1 (configuration not stated),0.99,10%,1,2.3*,21,1
O=C(O)CCCC(=O)N1CCN(c2nc(-c3ccccc3)c3ccccc3n2)CC1,1,1%,-2,2.1*,13,-3

# Compound activity as filed in PubChem.
